Measured values published in PubChem BioAssay (EPA / NIEHS).
Calls of active or inactive are those of the source. The calls were made as follows: active = hit-call score of the fitted dose curve at least 0.9, where 1 is the maximum; inactive = score below 0.9.

Target: Paired box protein Pax-6 (Homo sapiens) (UniProt P26367)
Assay: ATG_Pax6_CIS: Attagene CIS-FACTORIAL HepG2 Assay for human Paired Box 6 (PAX6) (AID 2282956)
Details: HepG2 CIS-FACTORIAL PAX6 reporter transcription, RNA readout; actives raise or lower the signal
Protocol: ATG_CIS is a cell-based, multiplexed-readout assay that uses HepG2, a human liver cell line, with measurements taken at 24 hours after chemical dosing in a 24-well plate.ATG_Pax6_CIS is one of 52 assay component(s) measured or calculated from the ATG_CIS assay. It is designed to make measurements of mRNA induction, a form of inducible reporter, as detected with fluorescence intensity signals by Reverse transcription polymerase chain reaction (RT-PCR) and Capillary electrophoresis technology.Data from the assay component ATG_Pax6_CIS was analyzed into 1 assay endpoint. This assay endpoint, ATG_Pax6_CIS, was analyzed with bidirectional fitting relative to DMSO as the negative control and baseline of activity. Using a type of inducible reporter, measures of mRNA for gain or loss-of-signal activity can be used to understand the reporter gene at the transcription factor-level as they relate to the gene PAX6. Furthermore, this assay endpoint can be referred to as a primary readout, because this assay has produced multiple assay endpoints where this one serves a reporter gene function. To generalize the intended target to other relatable targets, this assay endpoint is annotated to the dna binding intended target family, where the subfamily is paired box protein.
Human liver HepG2 cells are transiently transfected with multiple reporter transcription units (MRTUs) in 6-well plates using FuGene 6 reagent (Roche; 3 ml FuGene/1 mg DNA). The MRTU constructs are regulated by a cis-regulating element (promoter). […] A major difference between the CIS and TRANS system is that in CIS activities of endogenous TFs are measured, whereas the TRANS assay evaluates changes in activities of exogenous, chimeric NR-Gal4 proteins. […] At the end of 24 hour incubation, total RNA was isolated using TriZol reagent (Invitrogen). The isolated RNA is then reverse-transcribed using oligo(dT) primer and Mo-MLV reverse transcriptase (Invitrogen) with DNAse I (Ambion) treatment for 30 min. The one-tenth of the produced cDNA was amplified by PCR using Taq DNA polymerase (Invitrogen) and two reporter sequence-specific primers. The PCR products were fluorescently labeled by primer extension with 6-arboxyfluorescein (6-FAM) 5'-labeled reporter sequence-specific primer (2 min at 95 C, 20 s at 68 C and 10 min at 72 C) and these products were digested with 5U of HpaI (New England Biolabs) for 2h at 37 C. The fragments were purified using Qiaquick PCR columns (Qiagen), analyzed on an ABI 3130xL genetic analyzer (Applied Biosystems) with peak positions identified by using a set of X-rhodamine (ROX)-labeled MapMarker1000 molecular weight standards (BioVentures). The raw capillary electrophoresis data was processed using Attagraph software (Attagene).

Sequence of Paired box protein Pax-6 (Homo sapiens) (P26367 whole entry, looked up): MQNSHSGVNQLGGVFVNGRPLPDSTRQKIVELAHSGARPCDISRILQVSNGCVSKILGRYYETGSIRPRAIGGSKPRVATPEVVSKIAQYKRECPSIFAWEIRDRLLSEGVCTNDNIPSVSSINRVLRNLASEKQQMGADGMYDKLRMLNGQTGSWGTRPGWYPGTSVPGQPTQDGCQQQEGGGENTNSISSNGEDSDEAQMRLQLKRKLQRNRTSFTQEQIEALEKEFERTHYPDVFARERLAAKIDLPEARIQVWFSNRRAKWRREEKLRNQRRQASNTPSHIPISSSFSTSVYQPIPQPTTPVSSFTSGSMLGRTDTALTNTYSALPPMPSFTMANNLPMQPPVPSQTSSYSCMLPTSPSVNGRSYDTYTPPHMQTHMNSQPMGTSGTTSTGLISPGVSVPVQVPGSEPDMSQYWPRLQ

With `C=CC(=C)CCC=C(C)C` as the compound, how does the outcome read?
The outcome was “inactive”.

How did the outcome turn out when `CCNc1ccccc1` was run?
Its outcome is “inactive”.

How did the outcome turn out when `COc1ccc(/C=C/S(=O)(=O)NC(=O)c2ccc(C)cc2Cl)cc1` was run?
Its outcome is “inactive”.

`CCCCCCc1ccc(O)cc1O` was tested. Which AC50 did it give?
The AC50 was 51.1 µM (active).

For `CCN(C(=O)c1cc(C)cc(OC[C@H](C)Nc2ccncc2)c1)C(C)C`, which outcome is on record?
The outcome was “inactive”.

With `COCCOc1cc2cc(C(=O)NC3CCN(C(C)C)CC3)n(CC(=O)Nc3ccc(Cl)cn3)c2cn1` as the compound, how does the AC50 read?
The AC50 was 124 µM (active).

With `CC(C)=CCCC(C)CCO` (stereo not given) as the compound, how does the outcome read?
Its outcome is “inactive”.

For `O=C(O)c1cc(N=Nc2ccc(S(=O)(=O)Nc3ccccn3)cc2)ccc1O`, which outcome is on record?
Its outcome is “inactive”.

`O=C(CCCCCCCCc1cccnc1)N1CCC(C=C(c2ccccc2)c2ccccc2)CC1` was tested. Which AC50 did it give?
Its AC50 is 9.32 µM (active).

How did the outcome turn out when `COc1cccc(-c2ccc(/C=C\CN3CCCCCC3)cc2Cl)c1` was run?
The outcome was “inactive”.

`NC(=O)NO` was tested. Which outcome did it give?
Its outcome is “inactive”.

With `CCOCCO` as the compound, how does the outcome read?
Its outcome is “inactive”.

For `CC(C)c1cccc(C(C)C)c1N1C(=O)c2ccc(O)cc2C1=O`, which AC50 is on record?
Its AC50 is 76.9 µM (active).

How did the outcome turn out when `O=C(O)c1cccc(N(Cc2cccnc2)c2ccc(OC(F)F)c(OC(F)F)c2)c1` was run?
The outcome was “inactive”.

How did the AC50 turn out when `O=P(OC(CCl)CCl)(OC(CCl)CCl)OC(CCl)CCl` was run?
Its AC50 is 46.9 µM (active).

For `O=C(O)CC(O)C(=O)O` (stereo not given), which outcome is on record?
Its outcome is “inactive”.

How did the outcome turn out when `CC(=O)OC[C@H]1O[C@@](COC(C)=O)(O[C@H]2O[C@H](COC(C)=O)[C@@H](OC(C)=O)[C@H](OC(C)=O)[C@H]2OC(C)=O)[C@@H](OC(C)=O)[C@@H]1OC(C)=O` was run?
The outcome was “inactive”.

`On1ccccc1=S` was tested. Which outcome did it give?
The outcome was “inactive”.

How did the outcome turn out when `CCCC(=O)OCC` was run?
The outcome was “inactive”.

How did the outcome turn out when `CCOC(=O)CC(CC(=O)OCC)(OC(C)=O)C(=O)OCC` was run?
The outcome was “inactive”.

`Cn1c(=O)cc(Oc2ccc(F)cc2F)c2cnc(NCC(C)(C)O)nc21` was tested. Which outcome did it give?
The outcome was “inactive”.

Which outcome does the source give for `CN(C)c1ccc(Cc2ccc(N(C)C)cc2)cc1` here?
The outcome was “inactive”.

`CC[C@H]1OC(=O)[C@H](C)[C@@H](O[C@H]2C[C@@](C)(OC)[C@@H](O)[C@H](C)O2)[C@H](C)[C@@H](O[C@@H]2O[C@H](C)C[C@H](N(C)C)[C@H]2O)[C@](C)(O)C[C@@H](C)C(=O)[C@H](C)[C@@H](O)[C@]1(C)O` was tested. Which outcome did it give?
Its outcome is “inactive”.

For `CC[C@H]1CC[C@H](NCc2cc3c(cc2OC)[C@H]2C[C@H]2C(=O)N3C)[C@H](c2ccccc2)N1`, which outcome is on record?
Its outcome is “inactive”.

`COCCOCCOCCOC` was tested. Which outcome did it give?
Its outcome is “inactive”.

How did the outcome turn out when `CCCCC(CC)COC(=O)CCCCCCCCC(=O)OCC(CC)CCCC` (stereo not given) was run?
The outcome was “inactive”.

For `CN(C)c1ccc(N=NS(=O)(=O)O)cc1`, which outcome is on record?
Its outcome is “inactive”.

Which outcome does the source give for `CC(C)CCCCCCCOC(=O)CCCCC(=O)OCCCCCCCC(C)C` here?
The outcome was “inactive”.

Which outcome does the source give for `CC(=O)c1ccc2c(c1)[C@H](NC(=O)c1ccc(F)cc1)[C@@H](O)C(C)(C)O2` here?
The outcome was “inactive”.

Which outcome does the source give for `O=C1OC(=O)C2C3C=CC(C3)C12` (stereo not given) here?
Its outcome is “inactive”.

For `O=C1CCCCCN1`, which outcome is on record?
Its outcome is “inactive”.

How did the outcome turn out when `CCOCCOCCOCCO` was run?
Its outcome is “inactive”.

How did the outcome turn out when `Nc1cccc(N)c1` was run?
Its outcome is “inactive”.

How did the outcome turn out when `CCCCC(CC)COC(=O)c1ccc(C(=O)OCC(CC)CCCC)cc1` (stereo not given) was run?
Its outcome is “inactive”.

`CCCCCCCCCCCCc1ccccc1` was tested. Which outcome did it give?
The outcome was “inactive”.

How did the outcome turn out when `O=C(NS(=O)(=O)/C=C/c1ccccc1)c1ccc(F)cc1Cl` was run?
The outcome was “inactive”.

How did the outcome turn out when `CC(C)CC(C)(O)C#CC(C)(O)CC(C)C` (stereo not given) was run?
The outcome was “inactive”.

With `Clc1nc(Cl)c(Cl)c(Cl)c1Cl` as the compound, how does the outcome read?
The outcome was “inactive”.

Which outcome does the source give for `CC(C)=CCC/C(C)=C\CO` here?
The outcome was “inactive”.

How did the outcome turn out when `Cc1c(-c2cccnc2)c2ccccc2n1CCCCC(=O)O` was run?
Its outcome is “inactive”.
